Data from PubChem BioAssay (EPA / NIEHS).
Active and inactive are the calls of the source. How the source made its calls: active means hit-call score of the fitted dose curve at least 0.9, where 1 is the maximum; inactive means score below 0.9.

Molecular target: Transcriptional activator Myb (Homo sapiens) (UniProt P10242)
Experiment: ATG_Myb_CIS: Attagene CIS-FACTORIAL HepG2 Assay for human Myeloblastosis (Myb) Proto-Oncogene Transcription Factor (AID 2282986)
Conditions: HepG2 Attagene CIS-FACTORIAL Myb reporter transcription; actives raise or lower the signal
Protocol: ATG_CIS is a cell-based, multiplexed-readout assay that uses HepG2, a human liver cell line, with measurements taken at 24 hours after chemical dosing in a 24-well plate.ATG_Myb_CIS is one of 52 assay component(s) measured or calculated from the ATG_CIS assay. It is designed to make measurements of mRNA induction, a form of inducible reporter, as detected with fluorescence intensity signals by Reverse transcription polymerase chain reaction (RT-PCR) and Capillary electrophoresis technology.Data from the assay component ATG_Myb_CIS was analyzed into 1 assay endpoint. This assay endpoint, ATG_Myb_CIS, was analyzed with bidirectional fitting relative to DMSO as the negative control and baseline of activity. Using a type of inducible reporter, measures of mRNA for gain or loss-of-signal activity can be used to understand the reporter gene at the transcription factor-level as they relate to the gene MYB. Furthermore, this assay endpoint can be referred to as a primary readout, because this assay has produced multiple assay endpoints where this one serves a reporter gene function. To generalize the intended target to other relatable targets, this assay endpoint is annotated to the dna binding intended target family, where the subfamily is MYB proteins.
Human liver HepG2 cells are transiently transfected with multiple reporter transcription units (MRTUs) in 6-well plates using FuGene 6 reagent (Roche; 3 ml FuGene/1 mg DNA). The MRTU constructs are regulated by a cis-regulating element (promoter). […] A major difference between the CIS and TRANS system is that in CIS activities of endogenous TFs are measured, whereas the TRANS assay evaluates changes in activities of exogenous, chimeric NR-Gal4 proteins. […] At the end of 24 hour incubation, total RNA was isolated using TriZol reagent (Invitrogen). The isolated RNA is then reverse-transcribed using oligo(dT) primer and Mo-MLV reverse transcriptase (Invitrogen) with DNAse I (Ambion) treatment for 30 min. The one-tenth of the produced cDNA was amplified by PCR using Taq DNA polymerase (Invitrogen) and two reporter sequence-specific primers. The PCR products were fluorescently labeled by primer extension with 6-arboxyfluorescein (6-FAM) 5'-labeled reporter sequence-specific primer (2 min at 95 C, 20 s at 68 C and 10 min at 72 C) and these products were digested with 5U of HpaI (New England Biolabs) for 2h at 37 C. The fragments were purified using Qiaquick PCR columns (Qiagen), analyzed on an ABI 3130xL genetic analyzer (Applied Biosystems) with peak positions identified by using a set of X-rhodamine (ROX)-labeled MapMarker1000 molecular weight standards (BioVentures). The raw capillary electrophoresis data was processed using Attagraph software (Attagene).

Chain of Transcriptional activator Myb (Homo sapiens) (P10242 whole entry, looked up): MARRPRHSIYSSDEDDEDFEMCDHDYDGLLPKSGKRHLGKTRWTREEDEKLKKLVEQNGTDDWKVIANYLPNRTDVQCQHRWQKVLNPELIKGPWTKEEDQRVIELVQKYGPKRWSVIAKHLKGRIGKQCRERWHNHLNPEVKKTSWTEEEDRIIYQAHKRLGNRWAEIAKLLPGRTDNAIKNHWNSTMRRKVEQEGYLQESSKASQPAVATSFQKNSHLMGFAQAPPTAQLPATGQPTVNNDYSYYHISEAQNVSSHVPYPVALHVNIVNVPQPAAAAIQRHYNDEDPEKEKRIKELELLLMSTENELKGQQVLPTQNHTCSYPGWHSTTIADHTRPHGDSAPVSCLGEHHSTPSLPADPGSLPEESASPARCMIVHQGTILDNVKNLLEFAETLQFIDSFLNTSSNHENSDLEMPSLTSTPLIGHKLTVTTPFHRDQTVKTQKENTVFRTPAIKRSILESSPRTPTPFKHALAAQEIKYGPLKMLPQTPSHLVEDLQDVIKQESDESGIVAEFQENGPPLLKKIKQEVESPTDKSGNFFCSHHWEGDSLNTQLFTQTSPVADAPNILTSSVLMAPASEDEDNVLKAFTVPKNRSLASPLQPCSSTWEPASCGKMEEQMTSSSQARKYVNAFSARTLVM

outcome, inactive:
CCCCCCCCCCCC(=O)OCC(O)CO (stereo not given)
COC(=O)c1ccc([N+](=O)[O-])cc1
COc1ccc(OC)c(N=Nc2c(O)ccc3ccccc23)c1
COCCOC(=O)c1ccccc1C(=O)OCCOC
Cc1ccc(S(=O)(=O)Oc2ccc(N=Nc3ccc(-c4ccc(N=Nc5c(O)ccc6cc(S(=O)(=O)O)cc(S(=O)(=O)O)c56)c(C)c4)cc3C)cc2)cc1
C=CC(=C)CCCC(C)(C)OC(C)=O
CS(=O)(=O)OCCCCOS(C)(=O)=O
CCCCCCCCN1CCCC1=O
CCOC(=O)C(C#N)=C(c1ccccc1)c1ccccc1
O=C(O)CNc1ccccc1
Cc1c(OCC(F)(F)F)ccnc1CS(=O)c1nc2ccccc2[nH]1 (stereo not given)
CCCCCCC(=O)c1ccccc1
CCc1ccc(O)cc1
CCCC(=O)c1ccccc1
C=CCCC(=O)/C=C/C1C(C)=CCCC1(C)C (stereo not given)
O=C(Nc1ccc2c(O)c(N=Nc3ccc(N=Nc4ccc(S(=O)(=O)O)cc4)cc3)c(S(=O)(=O)O)cc2c1)c1ccccc1
CC(=O)C(C)O (stereo not given)
O=C(O)c1ccc(O)cc1
CC(=O)NCCO
COC(C)(C)CCCC(C)CC=O (stereo not given)
Nc1c(Cl)cc(Cl)cc1[N+](=O)[O-]
CSc1c(Cl)c(Cl)c(Cl)c(Cl)c1Cl
CCN(CCC#N)c1ccc(N=Nc2ccc([N+](=O)[O-])cc2)cc1
CCc1cc(Cc2cc(CC)cc(C(C)(C)C)c2O)c(O)c(C(C)(C)C)c1
NCCNc1cccc2ccccc12
CCCCCCOC(=O)CCC
C=C(C)C(=O)OCCOCCOCCOCCOC(=O)C(=C)C
CCCC[O][Al]([O]CCCC)[O]CCCC
CC(C)C[C@H](NC(=O)OCC1c2ccccc2-c2ccccc21)C(=O)O
CC(C)(CO)[C@@H](O)C(=O)NCCC(=O)O
C#CC(C)N(C)C(=O)Nc1ccc(Cl)cc1 (stereo not given)
CCCCCCC(CO)CCCC (stereo not given)
CCOC(=O)[C@@H](C)Oc1ccc(Oc2nc3ccc(Cl)cc3o2)cc1
COCCc1ccc(OCC(O)CNC(C)C)cc1 (stereo not given)
Cc1ccc(C)o1
CCCC(=O)OC(C)(C)Cc1ccccc1
Nc1ccc2c(O)cc(S(=O)(=O)O)cc2c1
C=C1C[C@]23C[C@@]1(O)CC[C@H]2[C@@]12C=C[C@H](O)[C@@](C)(C(=O)O1)[C@H]2[C@@H]3C(=O)O
COc1ccccc1[N+](=O)[O-]
O=C(Nc1ccc([N+](=O)[O-])cc1)Nc1ccc([N+](=O)[O-])cc1 (tested in a mixture with another compound)
